BoNT-A LC inh2: inhibitors of Botulinum neurotoxin A light chain protease | inhibition, % at 10 µM | multiplex microsphere protease substrate cleavage, flow cytometry | hit rate 0.17% among 360,000 | AID 588499
Anthrax LF inh2: anthrax lethal factor protease inhibition | P15917 | multiplex microsphere protease cleavage assay, LF | inhibition, % at 10 µM | hit rate 0.12% among 360,000 | AID 588501
BoNT F protease: blocks Botulinum neurotoxin F light chain protease; AID 588497; Multiplex microsphere protease cleavage assay, flow cytometry; hit rate 0.22% among 360,000; inhibition, % at 10 µM; in the data active means inhibition above about 35%, passing the limit was not always enough; inconclusive means no clear call, values can overlap the other calls
Autofluor counter: counter-screen for toxin protease inhibitors: compound fluorescence. fluorescence intensity (no concentration beside the values). compound autofluorescence counterscreen, microsphere flow cytometry; hits give high values. hit rate 3.1% among 360,000; in the data active means fluorescence intensity above about 16000; inconclusive means no clear call, values can overlap the other calls
Each line names hits and unclear results; the compound was inactive in the other large screens. Sampled rows, rich in hits. Any-hit rate of the full collection: about 3.5%. Unless noted, no stated cut-off is given here; in the data, active means inhibition above about 30%; inconclusive means no clear call, values can overlap the other calls; inactive means below that.

COc1ccc(CCN2C(=O)COc3ccccc3C2C(=O)Nc2c(C)cccc2C)cc1OC (configuration not stated)	none
CN(C)c1cc(C(F)(F)F)nc(-c2ccccn2)n1	Autofluor counter 16157
CCOc1ccc(NC(=O)NCCCSC2CCCCC2)cc1	Autofluor counter 22514
O=C(c1cnc(-c2ccccc2)s1)c1ccc(Cl)cc1Cl	BoNT-A LC inh2 inconclusive, Autofluor counter 22951
Cc1nc(-n2cc(F)c(=O)[nH]c2=O)c2nc(C)oc2n1	Autofluor counter 17089
CCOC(=O)C1=C(COC(=O)CCOc2cc(C)ccc2C)NC(=O)NC1C (configuration not stated)	none
O=C(COC(=O)CC12CC3CC(CC(C3)C1)C2)Nc1ncc(Cl)cc1Cl	Autofluor counter 24856
Cc1ccc(C)c(N2C(=O)CC(Cc3ccc(Br)cc3)C2=O)c1 (configuration not stated)	BoNT F protease inconclusive
Cc1cc(C)nc(N2CCC(C(=O)NC3CCCc4ccccc43)CC2)n1 (configuration not stated)	Autofluor counter 19820
COCCCn1c(C(=O)N2CC(C)OC(C)C2)cc2c(=O)n3ccccc3nc21 (configuration not stated)	none
COc1ccccc1N1CCN(Cc2cccc(OC)c2OC)CC1	none
CCOC(=S)N/C(=N\S(=O)(=O)c1ccccc1)c1ccccc1	none
Cc1c(NC(=O)CSc2nnnn2-c2ccc(O)cc2)c(=O)n(-c2ccccc2)n1C	BoNT-A LC inh2 inconclusive, Autofluor counter 23720
CN(Cc1cccc(Cl)c1)C(=O)C1CCC(=O)N(C2CC2)C1 (configuration not stated)	none
CC1=CC(=O)N(c2cccc(C(F)(F)F)c2)C1c1ccc(Cl)cc1 (configuration not stated)	Autofluor counter 23466
CC1CCN(C(=O)COC(=O)Cn2cnc3ccccc32)CC1	none
O=C(CNCC1CCCO1)Nc1ccccc1-n1cccc1 (configuration not stated)	none
CC(=O)NCCn1c(SCC(=O)NCCC(C)C)nc2ccccc2c1=O	Autofluor counter 23356
Cc1ccc(N(CC(=O)N2CCn3c2nc2ccccc23)S(=O)(=O)c2c(C)n[nH]c2C)cc1	Autofluor counter 17135
Cc1ccc(NC(=O)COc2nc(C)cs2)cc1	Autofluor counter 16659
COc1ccc(NC(=O)c2cc(-c3ccc(OC)c(OC)c3)on2)cc1OC	Autofluor counter 23014
CCOc1cc2c3c(c1)C1(OCCO1)C(=O)N3C(C)(C)CC2C (configuration not stated)	none
C1CCC(n2nnnc2CN2CCCC2)CC1	Autofluor counter 23839
CC12CC3(C)CC(C)(C1)CC(C(=O)NC1=NCCS1)(C2)C3	BoNT-A LC inh2 inconclusive, Autofluor counter 23810
CC(=O)c1cc(C(=O)N2CCc3c([nH]c4ccccc34)C2C2CCCCC2)[nH]n1 (configuration not stated)	none
FC(F)(F)c1cc(Sc2ccccc2)nc(-c2ccccn2)n1	Autofluor counter 16298
O=c1c(-c2nc3ccccc3s2)cccn1Cc1ccccc1	BoNT-A LC inh2 inconclusive, Autofluor counter 22734
CC(C)(C)c1ccc(CC(=O)N2CCC2(C)C(=O)NS(=O)(=O)c2ccc3c(c2)CCO3)cc1 (configuration not stated)	none
COc1ccc(-n2c(Cc3cccn3C)nnc2SCC(=O)NCc2ccc(F)cc2)cc1	none
COc1ccc(S(=O)(=O)NN=C2CCCC2)cc1	Autofluor counter 20396
Cn1c(=O)c2c(nc(CN3CCN(C(=O)c4ccco4)CC3)n2CCc2ccccc2)n(C)c1=O	Autofluor counter 21635
CCc1ccccc1Nc1nc(N)nc(COC(=O)c2cccn2C)n1	Autofluor counter 21076
C[C@H](CO)N1C[C@H](C)[C@@H](CN(C)CC2CC2)Oc2c(NC(=O)Cc3ccccc3)cccc2C1=O	none
COC(=O)Nc1ccc(S(=O)(=O)N(CCO)CCO)cc1	Autofluor counter 22684
Cc1ccc(-n2ncc(N(C)C)c(Cl)c2=O)cc1	none
Cc1ccc(NC(=S)NCCN2CCOCC2)cc1C	Autofluor counter 20237
Cn1c(=O)cc(OCCCC(=O)N2CCCCC2)c2ccccc21	Autofluor counter 22743
COc1cc2nc(SCc3ccc(F)cc3)n(Cc3cccs3)c(=N)c2cc1OC	BoNT-A LC inh2 inconclusive, Autofluor counter 20501
CN(Cc1ccccc1)C(=O)CN1C(=O)C2C3C=CC(C3)C2C1=O (configuration not stated)	Autofluor counter 21276
COc1cccc(-n2nnc3c(=O)n(CC(=O)N4CCC(Cc5ccccc5)CC4)cnc32)c1	BoNT-A LC inh2 inconclusive, Autofluor counter 24394
O=C1Nc2ccccc2C1=Nc1ccc(F)cc1	none
COc1cccc(NC(=O)CSc2nc3c(c(-c4ccco4)c2C#N)CCCC3)c1	BoNT-A LC inh2 inconclusive, Autofluor counter 23093
O=C(C1CCN(S(=O)(=O)c2ccccc2)CC1)N1CCOCC1	BoNT-A LC inh2 inconclusive, Autofluor counter 16459
COc1ccccc1NS(=O)(=O)c1cccc(C(=O)NCC(c2ccco2)N2CCCC2)c1 (configuration not stated)	none
Cc1ccc(O)c(-c2cc3ccccc3[nH]2)c1	Autofluor counter 23551
CCn1c(SCC(=O)N/N=C/C=C\c2ccco2)nc2ccccc21	none
C=CC[C@H](CC(=O)NCCO)C(=O)NCCOC(=O)[C@@H](CC=C)CC(=O)OC(C)(C)C	none
CC(=O)c1ccc(N2CCN(C(=O)C3(S(=O)(=O)c4ccc(Cl)cc4)CC3)CC2)cc1	Autofluor counter 19219
COc1ccc(CNC(=O)c2cc(-c3ccc(OC)c(OC)c3)on2)cc1	none
CCOC(=O)N1CCN(C(=O)c2cn(C)c(=O)c3c2c2ccccc2n3C)CC1	Autofluor counter 22295
Cc1ncc(S(=O)(=O)c2ccccc2)c(-c2ccccc2)n1	none
Cc1cc(C)nc(N2CCC(C(=O)Nc3ccc4c(c3)CCC4)CC2)n1	Autofluor counter 21599
c1ccc2[nH]c(CN3CCCCCC3)nc2c1	Autofluor counter 20479
Cc1ccc2nc(SCC(=O)NCCCN3CCCC3=O)[nH]c2c1	none
CSc1ncc(C(=O)Nc2cccc(C)c2C)c(C)n1	none
COC(=O)c1cc(C(=O)Nc2cc(C)on2)cc([N+](=O)[O-])c1	none
CN(C)C(=O)N1CCCC(C(=O)NCc2ccccc2)C1 (configuration not stated)	none
CCc1nc(NCc2cccnc2)c2oc3ccccc3c2n1	Autofluor counter 16165
COc1ccc(CNCC(O)(c2ccc(Cl)cc2)c2ccc(Cl)cc2)cc1OC	Autofluor counter 18261
COc1ccc(N(CCOc2ccccc2)S(=O)(=O)c2ccccc2)cc1	Anthrax LF inh2 inconclusive
CC1CCN(C(=O)CCc2nc3cc(S(=O)(=O)N(C)C)ccc3n2C)CC1	BoNT-A LC inh2 inconclusive, Autofluor counter 20932
COc1ccccc1Oc1ccc(S(=O)(=O)NCc2ccccn2)cc1	Autofluor counter 23518
CCOC(=O)c1c(-n2c(C)cc(/C=C3/C(=O)NC(=O)N(CC)C3=O)c2C)sc2c1CCCC2	none
CCn1c(COc2ccc3c(c2)CCCC3)nnc1SCC(=O)Nc1nccs1	Autofluor counter 20125
Cc1cccn2c(=O)c3cc(C#N)c(=O)n(-c4c(C)n(C)n(-c5ccccc5)c4=O)c3nc12	none
COc1cccc(C(=O)/C=C/Nc2cc(C)ccc2O)c1	Autofluor counter 23605
COc1ccc(S(=O)(=O)NCCCCNS(=O)(=O)c2ccc(OC)cc2)cc1	none
COC(=O)c1ccc2c(c1)NC(=O)C(N(CC(C)C)CC(C)C)S2 (configuration not stated)	none

Compound activity deposited in PubChem BioAssay by NMMLSC.
